Results published in the supplement of paper PMC6555819.

These sequences were tested on FXR:RXRa (NR concentration 270 nM, RXRa partner concentration 90 nM) (assay: PBM binding z-score (relative to random genomic background probes); higher = stronger binding; sequences stand for … in GC…GCGATTGACAGCGTAGAATGAAGG).
Procedure, shortened: (§1)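 Ligand-free nuclear receptor dimers were bound for 1 h to custom Agilent 4×180K protein-binding microarrays. Detection used antibodies against each partner (one per run). Binding z-scores rest on regression-normalized fluorescence, with random background probes as the reference.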

Sequence | PBM binding z-score
CGTACAGGGTCAGCTAGGCCAGAGTAGGGACGGC | 5.16
ACCGAAAGGTCGAGGTGAGTATAGAGAAAGGGAA | 4.42
AATATTAGTTGACTTAGGGCAACCGATACGACGC | 0.123
ACTAGCAGGCCAAGGGTCACTCCAGATTAGTCCG | 2.22
ATCTCTAGGTAACAAAGTTCAGTGAATGCCGAAC | 0.948
TCTAGCAGGCCAGAGGGTCACTTAAGAGGTACGG | 1.18
TCTTGTAGATCATTAGAGGTTAAGAAAGTGCGCT | 1.06
GCTAGTAGTTGAAAGGGCAACCGAATGATTCTCG | 0.181
GCTCGGAGGACAAGGGCAGAGCTTTGTCCGTAGA | -0.487
AGAATGAGGTTAAGATCATGGAAACAGAATACAT | 2.01
AGTAGCAGGCCAAGTTTGGGTCACTCAAACAAAG | 0.202
TCGAGTAGGTTACCAATGGGGCATTAAGCTTTCT | -0.382
CCAACTAGGTCACGAAAGGTCAAAGTCGAATGAC | 7.46
AGAATGAGGTTACCAAAGATCAGGGAAACGCTTG | 1.86
ATCGAAAGGACGTGAGGTGAGTATACAGAAAGGC | -0.29
TCTAGTTGGACACGGAGGTCACACACGACGGGTA | 2.81
CTACCAAGGTGAACAAGGTCATTGATTACTATTC | 3.73
CGAACTAGGTCATTGACAGGACAGTGAGTAGTAA | 4.28
TCTTGTAGATCAACAGGAGGTTATGAAAGATCGA | 0.335
ACTTACGGGTCATCGAGGTTATAGCACGCGTATA | 6.76

Sequence | PBM binding z-score
GCTATCAGTTGAAAGGGCAACCGAATGATTCTCG | 0.0237
CGAACGAGGGCATGAGTTGATAGCGAATGCCGAT | 0.658
TAGCCTAGGTCATGCGGGCCAGAATAGTGTCGGC | 4.39
GCTAGTTGGTCAGTAAAAGGTCACAAACCGGTCG | 3.06
CCTAGTTGGTCAAGGGCACACACGCTATAGGTAC | 0.355
ACAGACGGGTGAGTGAAGGTAACTCAGCTGGACG | 0.431
CCTATTAGTTGACCATAAGGGCAACCTAAGCTCG | 1.15
GGAACGAGGGCAAGTTGATACCAGAGTTTGATGG | 1.04
CCTTACAGGTCACTCCAGGTTATAGCATCGGAGT | 5.51
TTACCAAGGTGAAGGTTGTTGATCCCTCTGTAGA | 0.965
TCAGATAGGTAAACAGGTGAAAGTCCGTAAGTTA | 0.678
AGAATGAGGTTGAGATCAGGGAAACAGAATACAT | 0.277
TCTCGGAGGACACGAAGGTCACAGCTTTCCAGAG | 2.69
TCTCGGAGGACACGAAGGTCAGATCTTTCCAGAG | 1.76
AGAACGAGGGCACGCGGAGTTGATAGCAGAGTAG | 0.925
CCTCAGAGGACAGAAGGTCAGAGCTGTCCGCTTT | 1.31
TCTCGGAGGACACGAAGGTTAGAGCTTTCCAGAG | 0.31
CGTTCAAGGTCAGAGAGGTCAGTGAATGCCGAGT | 6.69
CTTGCTAGGTCATGGTCAGCTAATCTACAGTATG | 3.63
CCTTACGGGTCTCGAGGTTATAGCACGACGAGCG | 0.0293

The sequences below were run on LXRa:RXRa (NR concentration 270 nM, RXRa partner concentration 90 nM) in the same assay as above.
Procedure, shortened: as §1

Sequence | PBM binding z-score
CGTACAGGGTCAGCTAGGCCAGAGTAGGGACGGC | 2.66
ACCGAAAGGTCGAGGTGAGTATAGAGAAAGGGAA | 3.23
AATATTAGTTGACTTAGGGCAACCGATACGACGC | 0.163
ACTAGCAGGCCAAGGGTCACTCCAGATTAGTCCG | 2.79
ATCTCTAGGTAACAAAGTTCAGTGAATGCCGAAC | 1.9
TCTAGCAGGCCAGAGGGTCACTTAAGAGGTACGG | 0.809
TCTTGTAGATCATTAGAGGTTAAGAAAGTGCGCT | 4.79
GCTAGTAGTTGAAAGGGCAACCGAATGATTCTCG | 0.507
GCTCGGAGGACAAGGGCAGAGCTTTGTCCGTAGA | -0.674
AGAATGAGGTTAAGATCATGGAAACAGAATACAT | 1.71
AGTAGCAGGCCAAGTTTGGGTCACTCAAACAAAG | -0.31
TCGAGTAGGTTACCAATGGGGCATTAAGCTTTCT | 1.24
CCAACTAGGTCACGAAAGGTCAAAGTCGAATGAC | 8.21
AGAATGAGGTTACCAAAGATCAGGGAAACGCTTG | 6.59
ATCGAAAGGACGTGAGGTGAGTATACAGAAAGGC | -0.461
TCTAGTTGGACACGGAGGTCACACACGACGGGTA | 2.85
CTACCAAGGTGAACAAGGTCATTGATTACTATTC | 3.77
CGAACTAGGTCATTGACAGGACAGTGAGTAGTAA | 3.06
TCTTGTAGATCAACAGGAGGTTATGAAAGATCGA | 1.2
ACTTACGGGTCATCGAGGTTATAGCACGCGTATA | 4.95

Sequence | PBM binding z-score
GCTATCAGTTGAAAGGGCAACCGAATGATTCTCG | 0.591
CGAACGAGGGCATGAGTTGATAGCGAATGCCGAT | 0.274
TAGCCTAGGTCATGCGGGCCAGAATAGTGTCGGC | 3.19
GCTAGTTGGTCAGTAAAAGGTCACAAACCGGTCG | 3.78
CCTAGTTGGTCAAGGGCACACACGCTATAGGTAC | 0.541
ACAGACGGGTGAGTGAAGGTAACTCAGCTGGACG | -0.164
CCTATTAGTTGACCATAAGGGCAACCTAAGCTCG | 0.43
GGAACGAGGGCAAGTTGATACCAGAGTTTGATGG | 0.448
CCTTACAGGTCACTCCAGGTTATAGCATCGGAGT | 7.41
TTACCAAGGTGAAGGTTGTTGATCCCTCTGTAGA | 0.801
TCAGATAGGTAAACAGGTGAAAGTCCGTAAGTTA | 0.827
AGAATGAGGTTGAGATCAGGGAAACAGAATACAT | 0.207
TCTCGGAGGACACGAAGGTCACAGCTTTCCAGAG | 2.82
TCTCGGAGGACACGAAGGTCAGATCTTTCCAGAG | 1.41
AGAACGAGGGCACGCGGAGTTGATAGCAGAGTAG | 0.696
CCTCAGAGGACAGAAGGTCAGAGCTGTCCGCTTT | 1.63
TCTCGGAGGACACGAAGGTTAGAGCTTTCCAGAG | -0.0717
CGTTCAAGGTCAGAGAGGTCAGTGAATGCCGAGT | 5.26
CTTGCTAGGTCATGGTCAGCTAATCTACAGTATG | 2.86
CCTTACGGGTCTCGAGGTTATAGCACGACGAGCG | 0.421
